The test system of the test is PPARg homodimer (NR concentration 180 nM). Description: PBM binding z-score (relative to random genomic background probes); higher = stronger binding; sequences stand for … in GC…GCGATTGACAGCGTAGAATGAAGG
The method, boiled down:
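The probes on custom Agilent 4×180K protein-binding microarrays were double-stranded, with 34-nt variable regions bearing direct-repeat seeds, single-nucleotide variants, half-site ablations and random human genomic background sequences. Incubation lasted 1 h with ligand-free nuclear receptor dimers in PBS pH 7.4, 2% milk, 0.02% Triton X-100, 1 mM DTT, 0.2 mg/mL BSA and 0.4 mg/ml salmon testes DNA. Antibodies against each partner (one per run) detected bound dimers, and fluorescence scans were regression-normalized. Binding z-scores take the random background probes as reference.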
Sequence TCGAGTAGGTTAGGGGCATTCACAATGGCGTCGA had a PBM binding z-score of 0.582.

Take TCAAATAGGTAAACAGGTGAAAGTCCGTAAGTTA: the PBM binding z-score was 1.07.

The sequence CTACCAAGGTGAACAAGGTCGGTGATTACTATTC yielded a PBM binding z-score of 0.38.

As for GCATATAGGTAATACAAGGTGAATGTCCGATTGT, the PBM binding z-score was determined as 0.903.

CATCAAAGTTCAAGGTAACGTAACAGAAAGCAGC displayed a PBM binding z-score of 2.92.

The sequence ATATGTAGGTTAGCTGGGATCATTCAGACTAGGC displayed a PBM binding z-score of 0.83.

Turning to ACTTACGGTTCAACGAGGTTATAGCACGCGTATA, the PBM binding z-score was found to be 1.64.

In turn, CCTACTCGGCCAAAGGTCATTGATTCCAATGCTC came in with a PBM binding z-score of 3.85.

CCTAGTTGGTCAGGAGGTGACACACCGGATATGA displayed a PBM binding z-score of 1.41.

In turn, TGACCAAGGTGAAGGTCGTTGATCCCTCTGTAGA returned a PBM binding z-score of 0.818.

For the sequence GGAACGAGGGCATACGAGTTGATAGCATGGCGAT, the PBM binding z-score amounted to 0.0813.

Take TCTATTAGTTGAAGGGCGACCGACGAGTCCGTTT: the PBM binding z-score turned out to be 0.852.

With TCTTGTAGATCAAGCAGGTTGAGAAAGCCTGAGT, the PBM binding z-score was -0.463.

In the case of ACAGACAGGTGATGAATGTAACTCAGGCTATCAT, the PBM binding z-score came to 0.379.

Regarding AGAATGAGGTTACCACAGATCAGGGAAACGCTTG, the PBM binding z-score is 1.11.

In the case of ACAGACAGGTGAGGAAGGTAACTCAGGCTATCAT, the PBM binding z-score was -0.277.

As for GATACAGGGTCAAGCCCAGAGTACGCGTATTGAT, the PBM binding z-score came out at 2.23.

CCTTACGGGTCAAGGCTATAGCACGGGTGGTACG: the PBM binding z-score is 1.08.

As for CCTAGTTGGTCAGTAGGTCACACACCGGATATGA, the PBM binding z-score stood at 3.06.

Sequence AATCGGAGGACAAAGGTCAGAGCTACGCCAGTGA came in with a PBM binding z-score of 2.97.

For the sequence CAAACTAGGTCAAGAGGACAAAGTCCGCTTCCCG, the PBM binding z-score was 1.84.

With CCTAGCAGGCCAGGGTCATTCAAGCATTTCGCTT, the PBM binding z-score was 1.59.

(Values after the supplement of paper PMC6555819.)
